The text below walks through data of ChEMBL document CHEMBL1961873, “Compounds: GSK PKIS; Assays: Nanosyn kinase panel” (2012).

In assay [1] the target is T1, 3-phosphoinositide-dependent protein kinase 1 (Homo sapiens) (UniProt O15530).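 Also: values are mean inhibition of PDK1.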
T1 sequence (whole entry): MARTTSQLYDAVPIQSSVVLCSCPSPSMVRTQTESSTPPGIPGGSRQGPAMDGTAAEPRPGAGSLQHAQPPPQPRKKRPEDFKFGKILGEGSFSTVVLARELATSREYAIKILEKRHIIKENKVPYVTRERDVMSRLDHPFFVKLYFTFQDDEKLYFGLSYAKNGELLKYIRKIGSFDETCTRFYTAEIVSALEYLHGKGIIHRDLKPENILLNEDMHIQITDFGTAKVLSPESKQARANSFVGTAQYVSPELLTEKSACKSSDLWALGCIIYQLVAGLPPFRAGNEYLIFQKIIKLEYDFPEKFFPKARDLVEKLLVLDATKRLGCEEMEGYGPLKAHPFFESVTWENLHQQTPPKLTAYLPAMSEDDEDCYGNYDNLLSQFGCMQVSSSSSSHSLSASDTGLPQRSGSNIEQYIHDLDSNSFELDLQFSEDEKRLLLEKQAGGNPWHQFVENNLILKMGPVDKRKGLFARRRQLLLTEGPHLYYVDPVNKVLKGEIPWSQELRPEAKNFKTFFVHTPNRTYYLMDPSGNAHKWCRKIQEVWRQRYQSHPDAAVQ
The settings on record: at 0.1 µM.

The target in assay [2] is cAMP-dependent protein kinase catalytic subunit alpha (Homo sapiens) (UniProt P17612). Particulars: at 0.1 µM.
Assay [3] shares this target. Particulars: at 1 µM.
Assay [4] deals with Protein kinase C alpha type (Homo sapiens) (UniProt P17252). The settings on record: at 0.1 µM.
Assay [5] has the same target. Particulars: at 1 µM.
Assay [6] concerns the target Protein kinase C beta type (Homo sapiens) (UniProt P05771). The settings on record: at 0.1 µM.
Assay [7] shares this target. Particulars: at 1 µM.
The target of assay [8] is Protein kinase C eta type (Homo sapiens) (UniProt P24723). The settings on record: at 0.1 µM.
For assay [9] the target is unchanged. The settings on record: at 1 µM.
The target of assay [10] is Protein kinase C gamma type (Homo sapiens) (UniProt P05129). Particulars: at 0.1 µM.
Assay [11] has the same target. The settings on record: at 1 µM.
In assay [12] the target is T2, Protein kinase C iota type (Homo sapiens) (UniProt P41743).
T2 sequence (whole entry): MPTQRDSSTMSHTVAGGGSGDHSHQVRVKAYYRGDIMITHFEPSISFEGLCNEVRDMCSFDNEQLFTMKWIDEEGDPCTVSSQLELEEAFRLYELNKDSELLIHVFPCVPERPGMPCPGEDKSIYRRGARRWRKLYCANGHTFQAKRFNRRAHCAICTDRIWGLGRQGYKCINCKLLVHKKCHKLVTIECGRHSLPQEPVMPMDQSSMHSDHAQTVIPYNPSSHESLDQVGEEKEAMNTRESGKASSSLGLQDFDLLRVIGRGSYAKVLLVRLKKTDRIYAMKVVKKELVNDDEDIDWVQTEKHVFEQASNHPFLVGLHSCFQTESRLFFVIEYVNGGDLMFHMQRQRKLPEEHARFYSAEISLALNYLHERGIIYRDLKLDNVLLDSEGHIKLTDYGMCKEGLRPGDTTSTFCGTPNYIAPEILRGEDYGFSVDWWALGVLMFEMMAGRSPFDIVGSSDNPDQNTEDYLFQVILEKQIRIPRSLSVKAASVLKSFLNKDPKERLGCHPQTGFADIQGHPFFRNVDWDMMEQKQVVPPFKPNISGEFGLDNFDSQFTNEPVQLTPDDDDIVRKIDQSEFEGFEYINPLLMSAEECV
The settings on record: at 0.1 µM.

The target in assay [13] is T2, Protein kinase C iota type (Homo sapiens). Particulars: at 1 µM.
The target in assay [14] is Protein kinase C theta type (Homo sapiens) (UniProt Q04759). The settings on record: at 0.1 µM.
Assay [15] has the same target. The settings on record: at 1 µM.
Assay [16] concerns the target Protein kinase C beta type (Homo sapiens) (UniProt P05771). The settings on record: at 0.1 µM. This is another data set of the same source.
The target is the same in assay [17]. The settings on record: at 1 µM. The source holds these as a separate data set.
Assay [18] has as its target T3, Serine/threonine-protein kinase D1 (Homo sapiens) (UniProt Q15139).
T3 sequence (whole entry): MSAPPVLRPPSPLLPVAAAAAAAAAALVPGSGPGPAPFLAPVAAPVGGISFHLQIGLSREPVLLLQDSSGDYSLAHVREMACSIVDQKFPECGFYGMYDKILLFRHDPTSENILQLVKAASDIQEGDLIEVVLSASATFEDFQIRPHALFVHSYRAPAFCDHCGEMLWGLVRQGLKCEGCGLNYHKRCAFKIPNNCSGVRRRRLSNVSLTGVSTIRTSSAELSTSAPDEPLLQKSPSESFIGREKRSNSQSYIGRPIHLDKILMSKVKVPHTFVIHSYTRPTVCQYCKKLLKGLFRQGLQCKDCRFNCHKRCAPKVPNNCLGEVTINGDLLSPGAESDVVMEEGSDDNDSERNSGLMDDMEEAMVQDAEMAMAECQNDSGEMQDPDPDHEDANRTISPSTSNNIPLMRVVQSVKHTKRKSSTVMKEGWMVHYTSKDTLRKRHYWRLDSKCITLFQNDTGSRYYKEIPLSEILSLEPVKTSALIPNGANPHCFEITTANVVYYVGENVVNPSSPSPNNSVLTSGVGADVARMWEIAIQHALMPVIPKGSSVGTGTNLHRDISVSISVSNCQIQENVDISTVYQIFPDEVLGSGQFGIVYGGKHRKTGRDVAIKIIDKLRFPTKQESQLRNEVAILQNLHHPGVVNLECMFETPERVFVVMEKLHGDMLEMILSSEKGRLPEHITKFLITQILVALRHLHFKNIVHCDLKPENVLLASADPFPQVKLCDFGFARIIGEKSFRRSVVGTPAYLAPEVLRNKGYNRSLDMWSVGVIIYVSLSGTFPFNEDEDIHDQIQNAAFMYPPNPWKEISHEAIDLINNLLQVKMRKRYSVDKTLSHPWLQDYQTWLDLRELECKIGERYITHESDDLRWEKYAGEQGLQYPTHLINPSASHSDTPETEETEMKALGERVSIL
Particulars: at 0.1 µM.

For assay [19], the target named is T3, Serine/threonine-protein kinase D1 (Homo sapiens). The settings on record: at 1 µM.
For assay [20], the target named is T4, Serine/threonine-protein kinase D2 (Homo sapiens) (UniProt Q9BZL6).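 Also: reported percent inhibition values are means, part of the GSK PKIS kinase panel screen.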
T4 sequence (whole entry): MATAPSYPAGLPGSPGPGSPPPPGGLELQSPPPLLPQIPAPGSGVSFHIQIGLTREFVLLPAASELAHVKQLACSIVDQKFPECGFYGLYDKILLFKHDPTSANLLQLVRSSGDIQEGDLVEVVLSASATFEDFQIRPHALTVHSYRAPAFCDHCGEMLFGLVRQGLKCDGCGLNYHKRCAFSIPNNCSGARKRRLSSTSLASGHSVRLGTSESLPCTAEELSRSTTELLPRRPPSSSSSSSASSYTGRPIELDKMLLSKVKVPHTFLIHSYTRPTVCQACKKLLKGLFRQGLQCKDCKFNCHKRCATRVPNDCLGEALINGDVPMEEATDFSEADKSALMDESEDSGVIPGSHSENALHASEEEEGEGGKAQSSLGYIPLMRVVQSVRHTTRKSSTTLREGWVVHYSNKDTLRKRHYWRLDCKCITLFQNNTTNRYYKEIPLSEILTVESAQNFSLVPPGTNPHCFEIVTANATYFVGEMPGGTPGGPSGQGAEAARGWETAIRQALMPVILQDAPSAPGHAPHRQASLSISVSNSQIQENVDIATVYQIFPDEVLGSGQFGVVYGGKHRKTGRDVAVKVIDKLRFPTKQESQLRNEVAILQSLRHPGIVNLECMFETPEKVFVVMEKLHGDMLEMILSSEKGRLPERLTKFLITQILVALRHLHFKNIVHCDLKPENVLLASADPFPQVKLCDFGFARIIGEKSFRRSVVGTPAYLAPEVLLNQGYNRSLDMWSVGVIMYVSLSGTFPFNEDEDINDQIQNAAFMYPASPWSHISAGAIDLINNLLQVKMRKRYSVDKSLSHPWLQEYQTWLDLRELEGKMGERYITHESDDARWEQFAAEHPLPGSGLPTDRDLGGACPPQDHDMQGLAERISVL
Particulars: at 0.1 µM.

Protein kinase C beta type (Homo sapiens), sequence (P05771 2-671 limits assumed): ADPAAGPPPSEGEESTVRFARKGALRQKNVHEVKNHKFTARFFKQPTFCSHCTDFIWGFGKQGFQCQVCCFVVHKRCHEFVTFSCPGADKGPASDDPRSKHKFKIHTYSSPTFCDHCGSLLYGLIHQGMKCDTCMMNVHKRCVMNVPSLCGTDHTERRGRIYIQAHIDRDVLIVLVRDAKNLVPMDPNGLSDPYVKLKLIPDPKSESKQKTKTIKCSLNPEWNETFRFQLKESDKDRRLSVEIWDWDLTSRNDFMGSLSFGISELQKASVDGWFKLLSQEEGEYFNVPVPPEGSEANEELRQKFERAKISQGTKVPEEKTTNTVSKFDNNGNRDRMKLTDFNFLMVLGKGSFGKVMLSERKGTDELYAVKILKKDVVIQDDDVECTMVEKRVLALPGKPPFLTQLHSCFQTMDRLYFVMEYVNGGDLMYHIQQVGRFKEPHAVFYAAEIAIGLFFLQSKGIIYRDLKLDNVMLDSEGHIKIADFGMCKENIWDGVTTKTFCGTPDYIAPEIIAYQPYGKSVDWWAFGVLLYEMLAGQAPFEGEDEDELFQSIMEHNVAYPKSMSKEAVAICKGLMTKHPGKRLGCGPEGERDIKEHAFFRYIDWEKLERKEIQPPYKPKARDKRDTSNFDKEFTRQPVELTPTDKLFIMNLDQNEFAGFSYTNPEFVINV
Protein kinase C theta type (Homo sapiens), sequence (Q04759 whole entry, looked up): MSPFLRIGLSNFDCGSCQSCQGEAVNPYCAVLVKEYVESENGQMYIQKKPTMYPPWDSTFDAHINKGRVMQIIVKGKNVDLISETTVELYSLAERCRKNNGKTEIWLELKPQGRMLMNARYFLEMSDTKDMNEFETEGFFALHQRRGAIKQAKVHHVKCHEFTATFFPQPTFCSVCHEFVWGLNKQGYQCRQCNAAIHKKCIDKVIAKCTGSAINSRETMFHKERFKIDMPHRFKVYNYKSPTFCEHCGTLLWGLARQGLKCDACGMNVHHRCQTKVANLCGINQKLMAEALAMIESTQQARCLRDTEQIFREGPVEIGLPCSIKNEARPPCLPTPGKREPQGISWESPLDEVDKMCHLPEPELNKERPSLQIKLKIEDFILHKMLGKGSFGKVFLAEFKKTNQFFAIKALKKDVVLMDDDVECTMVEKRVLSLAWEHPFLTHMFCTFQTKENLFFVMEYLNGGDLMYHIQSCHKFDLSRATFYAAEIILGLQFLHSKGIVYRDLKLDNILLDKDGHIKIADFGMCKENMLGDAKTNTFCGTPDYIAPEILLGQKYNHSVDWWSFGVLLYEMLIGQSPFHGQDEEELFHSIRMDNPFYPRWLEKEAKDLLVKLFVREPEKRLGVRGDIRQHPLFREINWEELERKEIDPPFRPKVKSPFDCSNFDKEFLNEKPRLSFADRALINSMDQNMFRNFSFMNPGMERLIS
Protein kinase C eta type (Homo sapiens), sequence (P24723 whole entry): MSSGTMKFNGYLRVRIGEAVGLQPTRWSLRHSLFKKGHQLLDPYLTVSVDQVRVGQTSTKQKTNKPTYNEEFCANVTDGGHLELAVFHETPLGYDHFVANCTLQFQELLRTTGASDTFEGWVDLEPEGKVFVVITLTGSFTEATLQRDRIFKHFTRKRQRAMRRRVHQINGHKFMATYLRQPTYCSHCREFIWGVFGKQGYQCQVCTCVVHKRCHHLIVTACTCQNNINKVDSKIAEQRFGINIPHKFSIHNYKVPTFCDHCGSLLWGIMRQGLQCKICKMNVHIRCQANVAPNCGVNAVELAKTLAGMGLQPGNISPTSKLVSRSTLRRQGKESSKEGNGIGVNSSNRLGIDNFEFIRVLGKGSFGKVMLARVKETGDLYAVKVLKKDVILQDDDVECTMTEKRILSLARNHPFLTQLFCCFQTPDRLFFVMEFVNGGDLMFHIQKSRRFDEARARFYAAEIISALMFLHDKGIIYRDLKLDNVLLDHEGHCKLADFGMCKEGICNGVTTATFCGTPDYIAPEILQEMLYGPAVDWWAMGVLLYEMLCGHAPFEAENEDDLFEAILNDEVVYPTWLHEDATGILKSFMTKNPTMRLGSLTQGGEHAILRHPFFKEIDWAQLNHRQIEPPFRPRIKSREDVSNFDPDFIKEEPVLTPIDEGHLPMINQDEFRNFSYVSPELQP

Consider `Nc1ncnc2occ(-c3ccc(NC(=O)Nc4cccc(C(F)(F)F)c4)cc3)c12`, for which the inhibition in [1] was -1.02%; in assay [2], 2.38%; in [3], 4.85%; in assay [4] it was 0.88%; in assay [5] it was 1.68%; in assay [6], 0.7%. Further, the inhibition in assay [7] was 12.6%; in assay [8] it was 0.55%; in [9], 6.96%; in assay [10], -0.58%; in assay [11], 2.18%; in assay [12], 3.47%. Also, the inhibition was determined as 3.34% in assay [13]; 2.55% in [14]; 2.66% in [15]; 1.71% in assay [16]; 2.2% in [17]; 5.29% in assay [18]. Also, the results for the inhibition in [19] and in [20] were 7.85% and 5.02%, respectively.
With `O=C1NC(=O)C(c2ccc(Cl)cc2)=C1Nc1ccc(Cl)c(C(=O)O)c1`, the inhibition is 0.12% in assay [1]; -1.8% in assay [2]; -1.57% in assay [3]; -0.02% in assay [4]; -0.11% in assay [5]; -1.13% in assay [6]. The inhibition in assay [7] is -0.89%; in assay [8], -3.26%; in assay [9] it was -3.28%; in assay [10], 0.52%; in [11] it was 1.73%; in assay [12], 0.12%. The inhibition in assay [13] was 3.71%; in assay [14] it was -0.99%; in assay [15], -0.44%; in assay [16], -0.73%; in assay [17], 3.47%; in [18] it was -1.33%. For the same compound, the inhibition was 0.04% in assay [19] and -1.08% in assay [20].
Turning to `Nc1nc(-c2ccc3c(c2)C(=Cc2cc(Br)c(O)c(Br)c2)C(=O)N3)cs1`, the inhibition is -1.98% in assay [1]; -0.95% in assay [2]; -0.7% in assay [3]; -0.01% in assay [4]; 1.51% in assay [5]; 0.67% in assay [6]. Further, the inhibition in [7] is 0.52%; in [8], -1.62%; in [9], -1.96%; in [10] it was -2.56%; in assay [11] it was 2.01%; in [12], 0.79%. The inhibition in assay [13] is 0.34%; in [14], -1.06%; in [15], 0.33%; in [16], -0.52%; in [17], 1.78%; in assay [18], -1.69%. For the same compound, the inhibition in [19] is -1.78%; in assay [20], -2.06%.
Take `CN1CCC(C(=O)Nc2n[nH]c3nnc(-c4ccccc4)cc23)CC1`: the inhibition in assay [1] came to 0.14%; in assay [2] it was 2.6%; in [3], 1.51%; in [4], 0.67%; in assay [5], 1.72%; in assay [6] it was 1.03%. Moreover, the inhibition in [7] worked out at 1.27%; in [8], 4.63%; in [9] it was 5.6%; in assay [10], 2.25%; in [11], 5.3%; in assay [12], 2.28%. Besides, the inhibition is 0.85% in [13]; 2.64% in assay [14]; 3.84% in assay [15]; 1.32% in assay [16]; 1.6% in [17]; 5.4% in assay [18]. Further, the inhibition in assay [19] came to 6.32%; in assay [20], 4.78%.
As to `Cc1cccc(-c2n[nH]cc2-c2ccc3ncccc3n2)n1`, the inhibition in assay [1] is 1.02%; in assay [2] it was 1.12%; in [3], 1.28%; in assay [4], 0.19%; in assay [5], -0.46%; in assay [6] it was 0.17%. The inhibition in assay [7] is 0.39%; in assay [8], -0.08%; in assay [9] it was 2.61%; in [10], -0.61%; in assay [11], 0.55%; in assay [12], 0.4%. Besides, the inhibition is -1.7% in assay [13]; 0.33% in [14]; -0.49% in assay [15]; 0.52% in assay [16]; 0.49% in [17]; 2.77% in assay [18]. Besides, the inhibition in assay [19] was 32.8%; in assay [20], 5.63%.
Take `O=C1Nc2ccc(C(=O)c3ccco3)cc2C1=Cc1cc(Cl)c(O)c(Cl)c1`: the inhibition was 3.22% in assay [1]; 1.97% in assay [2]; 4.78% in assay [3]; 1.38% in [4]; 3.32% in [5]; -0.57% in assay [6]. For the same compound, the inhibition in assay [7] turned out to be 1.37%; in assay [8] it was 4.29%; in assay [9], 7.64%; in assay [10], 1.31%; in assay [11] it was 6.26%; in assay [12], 4.4%. The inhibition in [13] was -0.01%; in assay [14] it was 2.45%; in assay [15], 7.59%; in assay [16], 1.83%; in assay [17] it was 3.01%; in [18] it was 2.76%. For the same compound, the inhibition in assay [19] came out at 6.32%; in assay [20] it was 2.72%.

For orientation: inhibition means the relative decrease from the control value, in per cent.
